Results published in the supplement of paper PMC10849652.
The full data set covers some 7,900 targets. This sample favours those with a hit. About 0.6% of all pairs of compound and target were hits. Unmarked numbers belong to inactive results.

Tests used:
Assay in all cases: log2 fold change, soluble protein after heating vs DMSO (PISA); higher = thermal stabilisation; K562 cells, 10 uM, 30 min; active = over 0.2 and 3.5 SD of the protein, either way, in both replicates (recomputed)
[1] = compound: COC1=CC=C(C=C1)CN2C=CC3=C2C=C(C=C3)C(=O)NO
Summary of the method: (§1)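 K562 cells at 2×10^6 cells/mL were given 10 μM compound for 30 min. Aliquots then went through 3 min of heating across 48°C-58°C, were pooled, and were extracted in PBS with 0.5% NP-40 at 4°C, and the supernatant after 21,000xg for 90 min was quantified by TMTpro 16plex LC-MS/MS with channel sums equalised. Thermal stability relative to control samples, from duplicates, is given as log2 fold change.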

filanesib = compound: CON(C)C(=O)N1N=C(c2cc(F)ccc2F)S[C@@]1(CCCN)c1ccccc1 [filanesib]
Summary of the method: as §1

zotarolimus = compound: CO[C@H]1C[C@@H]2CC[C@@H](C)[C@@](O)(O2)C(=O)C(=O)N2CCCC[C@H]2C(=O)O[C@H]([C@H](C)C[C@@H]2CC[C@H](n3cnnn3)[C@H](OC)C2)CC(=O)[C@H](C)/C=C(\C)[C@@H](O)[C@@H](OC)C(=O)[C@H](C)C[C@H](C)/C=C/C=C/C=C/1C [zotarolimus]
Summary of the method: as §1

alisertib = compound: COc1cc(Nc2ncc3c(n2)-c2ccc(Cl)cc2C(c2c(F)cccc2OC)=NC3)ccc1C(=O)O [alisertib]
Summary of the method: as §1

[2] = compound: COc1cc2nc(-c3cc(F)ccc3O)nc(N[C@@H]3CNC[C@H]3C(C)(C)O)c2cc1OC
Summary of the method: as §1

gefitinib = compound: COc1cc2ncnc(Nc3ccc(F)c(Cl)c3)c2cc1OCCCN1CCOCC1 [gefitinib]
Summary of the method: as §1

[3] = compound: COc1cccc2cc(-c3nc([C@H]4CC[C@H](C(=O)O)CC4)n4ncnc(N)c34)[nH]c12
Summary of the method: as §1

lapatinib = compound: CS(=O)(=O)CCNCc1ccc(-c2ccc3ncnc(Nc4ccc(OCc5cccc(F)c5)c(Cl)c4)c3c2)o1 [lapatinib]
Summary of the method: as §1

idasanutlin = compound: COc1cc(C(=O)O)ccc1NC(=O)[C@@H]1N[C@@H](CC(C)(C)C)[C@](C#N)(c2ccc(Cl)cc2F)[C@H]1c1cccc(Cl)c1F [idasanutlin]
Summary of the method: as §1

pictilisib = compound: CS(=O)(=O)N1CCN(Cc2cc3nc(-c4cccc5[nH]ncc45)nc(N4CCOCC4)c3s2)CC1 [pictilisib]
Summary of the method: as §1

UniProt Q9UER7, sequence (Q9UER7 whole entry, looked up): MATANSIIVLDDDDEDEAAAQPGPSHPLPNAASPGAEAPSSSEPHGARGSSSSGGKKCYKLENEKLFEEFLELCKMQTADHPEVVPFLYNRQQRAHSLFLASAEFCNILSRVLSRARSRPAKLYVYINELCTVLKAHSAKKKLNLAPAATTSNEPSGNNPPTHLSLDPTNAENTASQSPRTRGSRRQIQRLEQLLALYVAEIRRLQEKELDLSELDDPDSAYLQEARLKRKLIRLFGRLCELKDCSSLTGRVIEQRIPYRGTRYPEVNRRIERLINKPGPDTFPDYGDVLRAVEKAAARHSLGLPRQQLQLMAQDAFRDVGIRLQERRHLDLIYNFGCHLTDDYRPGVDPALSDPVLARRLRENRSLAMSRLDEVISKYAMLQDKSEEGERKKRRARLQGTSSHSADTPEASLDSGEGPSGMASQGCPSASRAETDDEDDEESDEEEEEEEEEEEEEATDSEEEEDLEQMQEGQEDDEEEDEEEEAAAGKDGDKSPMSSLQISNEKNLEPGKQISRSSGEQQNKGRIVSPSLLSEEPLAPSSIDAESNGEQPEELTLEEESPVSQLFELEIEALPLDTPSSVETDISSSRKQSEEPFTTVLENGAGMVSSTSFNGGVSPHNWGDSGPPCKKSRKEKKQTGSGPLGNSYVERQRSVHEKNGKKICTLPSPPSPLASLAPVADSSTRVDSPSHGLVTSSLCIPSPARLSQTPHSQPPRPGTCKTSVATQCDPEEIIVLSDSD
UniProt Q03468, sequence (Q03468 whole entry, looked up): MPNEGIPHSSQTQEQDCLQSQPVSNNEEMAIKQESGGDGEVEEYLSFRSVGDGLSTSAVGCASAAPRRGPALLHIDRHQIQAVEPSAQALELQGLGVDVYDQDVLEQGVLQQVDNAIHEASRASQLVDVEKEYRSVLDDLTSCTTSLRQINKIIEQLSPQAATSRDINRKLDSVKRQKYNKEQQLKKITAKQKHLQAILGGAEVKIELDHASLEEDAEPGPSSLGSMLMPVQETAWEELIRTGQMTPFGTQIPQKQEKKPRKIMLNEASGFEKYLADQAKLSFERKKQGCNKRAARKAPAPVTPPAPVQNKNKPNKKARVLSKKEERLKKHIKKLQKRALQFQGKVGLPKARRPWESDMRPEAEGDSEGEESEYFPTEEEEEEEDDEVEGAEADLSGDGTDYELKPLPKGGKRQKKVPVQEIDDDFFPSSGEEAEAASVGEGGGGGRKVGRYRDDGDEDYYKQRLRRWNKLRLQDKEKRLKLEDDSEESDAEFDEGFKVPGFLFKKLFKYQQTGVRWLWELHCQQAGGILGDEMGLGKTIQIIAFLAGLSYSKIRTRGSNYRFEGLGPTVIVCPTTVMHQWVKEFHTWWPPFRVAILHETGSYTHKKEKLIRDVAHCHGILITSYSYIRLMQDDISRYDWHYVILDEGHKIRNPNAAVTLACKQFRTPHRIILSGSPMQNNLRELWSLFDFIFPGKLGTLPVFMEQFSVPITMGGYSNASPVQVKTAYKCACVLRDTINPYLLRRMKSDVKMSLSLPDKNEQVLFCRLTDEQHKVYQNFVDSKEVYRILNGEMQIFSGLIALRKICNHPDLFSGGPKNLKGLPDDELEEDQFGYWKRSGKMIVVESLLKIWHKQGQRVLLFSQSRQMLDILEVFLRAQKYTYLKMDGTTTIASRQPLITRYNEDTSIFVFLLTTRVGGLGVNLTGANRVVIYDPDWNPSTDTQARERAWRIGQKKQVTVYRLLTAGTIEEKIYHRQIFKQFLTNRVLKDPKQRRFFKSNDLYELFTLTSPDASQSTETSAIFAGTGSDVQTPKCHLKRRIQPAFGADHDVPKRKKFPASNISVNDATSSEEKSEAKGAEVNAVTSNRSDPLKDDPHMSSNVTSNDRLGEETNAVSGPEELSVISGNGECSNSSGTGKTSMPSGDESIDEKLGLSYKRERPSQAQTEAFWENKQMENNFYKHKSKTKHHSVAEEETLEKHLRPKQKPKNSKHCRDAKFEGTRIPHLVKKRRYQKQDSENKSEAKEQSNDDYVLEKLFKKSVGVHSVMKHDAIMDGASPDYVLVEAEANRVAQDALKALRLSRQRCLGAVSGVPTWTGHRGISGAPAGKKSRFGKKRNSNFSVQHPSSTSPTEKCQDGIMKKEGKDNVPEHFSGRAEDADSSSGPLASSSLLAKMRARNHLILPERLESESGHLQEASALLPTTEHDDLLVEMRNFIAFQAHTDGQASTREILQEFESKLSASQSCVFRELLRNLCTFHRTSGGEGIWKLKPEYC
UniProt P07711, sequence (P07711 whole entry, looked up): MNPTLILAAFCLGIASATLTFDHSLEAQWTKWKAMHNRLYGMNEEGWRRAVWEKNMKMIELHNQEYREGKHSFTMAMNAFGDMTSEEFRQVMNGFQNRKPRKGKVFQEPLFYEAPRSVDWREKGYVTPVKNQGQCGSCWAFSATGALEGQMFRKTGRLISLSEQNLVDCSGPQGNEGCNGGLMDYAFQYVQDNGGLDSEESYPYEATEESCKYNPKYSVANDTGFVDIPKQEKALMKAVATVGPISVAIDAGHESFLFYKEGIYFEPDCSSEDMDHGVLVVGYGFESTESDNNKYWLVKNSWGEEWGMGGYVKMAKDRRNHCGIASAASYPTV
UniProt Q01780, sequence (Q01780 whole entry, looked up): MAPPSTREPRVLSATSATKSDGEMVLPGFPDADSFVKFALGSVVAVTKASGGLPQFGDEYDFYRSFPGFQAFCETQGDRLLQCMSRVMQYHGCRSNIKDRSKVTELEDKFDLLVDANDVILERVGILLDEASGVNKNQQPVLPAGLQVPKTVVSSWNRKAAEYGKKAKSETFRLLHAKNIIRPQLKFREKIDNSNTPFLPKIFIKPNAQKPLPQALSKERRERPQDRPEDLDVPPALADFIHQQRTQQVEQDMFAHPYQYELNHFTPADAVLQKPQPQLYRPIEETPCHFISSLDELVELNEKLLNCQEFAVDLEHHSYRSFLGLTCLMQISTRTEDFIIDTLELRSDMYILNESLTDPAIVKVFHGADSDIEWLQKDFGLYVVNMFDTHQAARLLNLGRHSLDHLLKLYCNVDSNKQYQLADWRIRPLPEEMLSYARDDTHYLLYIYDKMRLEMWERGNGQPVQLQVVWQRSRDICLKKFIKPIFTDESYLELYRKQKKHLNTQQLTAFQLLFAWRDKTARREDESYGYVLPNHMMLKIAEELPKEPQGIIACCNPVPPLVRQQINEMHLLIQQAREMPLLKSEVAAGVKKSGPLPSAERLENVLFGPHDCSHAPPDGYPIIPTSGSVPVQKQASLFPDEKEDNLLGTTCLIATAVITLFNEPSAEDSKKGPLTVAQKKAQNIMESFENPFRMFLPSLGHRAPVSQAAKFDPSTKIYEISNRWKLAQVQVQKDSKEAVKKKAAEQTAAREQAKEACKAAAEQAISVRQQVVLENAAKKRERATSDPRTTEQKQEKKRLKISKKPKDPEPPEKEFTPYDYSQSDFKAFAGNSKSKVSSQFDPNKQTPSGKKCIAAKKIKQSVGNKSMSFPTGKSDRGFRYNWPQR
UniProt P23919, sequence (P23919 whole entry, looked up): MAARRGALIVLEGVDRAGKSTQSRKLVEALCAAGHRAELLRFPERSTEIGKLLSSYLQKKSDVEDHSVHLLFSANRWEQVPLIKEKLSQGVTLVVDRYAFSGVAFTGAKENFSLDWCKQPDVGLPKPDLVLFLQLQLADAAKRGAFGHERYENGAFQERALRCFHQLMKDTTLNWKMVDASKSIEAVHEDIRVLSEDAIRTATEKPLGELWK
UniProt P39656, sequence (P39656 whole entry, looked up): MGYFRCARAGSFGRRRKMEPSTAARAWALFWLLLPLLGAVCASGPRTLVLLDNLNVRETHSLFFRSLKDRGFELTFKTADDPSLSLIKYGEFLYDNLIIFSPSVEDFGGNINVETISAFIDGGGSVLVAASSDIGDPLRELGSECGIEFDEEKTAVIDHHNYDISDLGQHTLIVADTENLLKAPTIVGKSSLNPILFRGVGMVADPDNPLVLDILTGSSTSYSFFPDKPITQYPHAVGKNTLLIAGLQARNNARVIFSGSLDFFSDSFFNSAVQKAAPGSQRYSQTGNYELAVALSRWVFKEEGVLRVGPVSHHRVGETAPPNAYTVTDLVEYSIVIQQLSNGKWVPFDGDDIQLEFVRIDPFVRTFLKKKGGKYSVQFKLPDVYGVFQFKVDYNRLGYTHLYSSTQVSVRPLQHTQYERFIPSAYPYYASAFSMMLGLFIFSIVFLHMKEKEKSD
UniProt P50570, sequence (P50570 whole entry, looked up): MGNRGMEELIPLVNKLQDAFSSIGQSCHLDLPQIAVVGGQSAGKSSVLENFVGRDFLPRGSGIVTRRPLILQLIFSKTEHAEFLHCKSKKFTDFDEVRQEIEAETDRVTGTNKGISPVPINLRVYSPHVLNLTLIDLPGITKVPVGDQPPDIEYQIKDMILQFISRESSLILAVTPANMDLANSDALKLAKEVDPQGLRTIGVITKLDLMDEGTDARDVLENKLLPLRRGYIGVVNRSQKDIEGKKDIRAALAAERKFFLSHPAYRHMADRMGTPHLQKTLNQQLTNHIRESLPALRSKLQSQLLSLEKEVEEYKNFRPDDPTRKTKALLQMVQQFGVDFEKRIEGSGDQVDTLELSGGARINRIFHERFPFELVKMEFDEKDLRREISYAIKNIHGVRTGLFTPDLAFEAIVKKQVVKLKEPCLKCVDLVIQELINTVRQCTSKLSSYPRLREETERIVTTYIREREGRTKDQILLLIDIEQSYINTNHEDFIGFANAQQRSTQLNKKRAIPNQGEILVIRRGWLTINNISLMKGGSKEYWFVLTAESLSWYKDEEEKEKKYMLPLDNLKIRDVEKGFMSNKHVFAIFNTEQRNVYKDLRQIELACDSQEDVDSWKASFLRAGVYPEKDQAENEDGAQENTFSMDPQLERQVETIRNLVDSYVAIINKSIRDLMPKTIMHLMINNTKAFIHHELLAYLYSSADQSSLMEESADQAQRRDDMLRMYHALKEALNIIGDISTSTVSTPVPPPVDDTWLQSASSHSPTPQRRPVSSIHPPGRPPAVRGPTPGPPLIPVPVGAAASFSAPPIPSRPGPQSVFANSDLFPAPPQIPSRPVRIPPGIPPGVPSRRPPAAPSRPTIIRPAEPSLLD

Target	log2 fold change [1]	log2 fold change (filanesib)	log2 fold change (zotarolimus)	log2 fold change (alisertib)	log2 fold change [2]	log2 fold change (gefitinib)	log2 fold change [3]	log2 fold change (lapatinib)	log2 fold change (idasanutlin)	log2 fold change (pictilisib)
DNAJC24 (UniProt Q6P3W2)	-0.06	0.199	0.004	0.045	-0.111	0.018	-0.112	0.034		
EXOC1 (UniProt Q9NV70)	-0.056	0.01	0.038	0.015	0.131	-0.045	-0.129	-0.011	-0.084	-0.021
DNM2 isoform 4 (UniProt P50570)	0.455	0.021	0.273	0.316		-0.013	-0.272			-0.123
EIF2AK1 (UniProt Q9BQI3)	-0.047	0.014	-0.057	0.032	0.01		-0.089	0.025	-0.035	-0.147
DOCK8 (UniProt Q8NF50)	0.475	0.464	0.083	-0.029		0.006	-0.428		0.217	-0.337
DCAF13 (UniProt Q9NV06)	-0.083	0.333	-0.01	-0.067	-0.047	-0.063	-0.112	0.083	0.17	-0.103
CTSV (UniProt O60911)	-0.006	-0.112	-0.011	-0.042	-0.002	0.056	0.141	-0.064	-0.036	0.135
CTSH (UniProt P09668)	0.066	-0.072	-0.046	-0.06	0.021	0.025	0.084	0.018	0.029	0.019
DNAH10 (UniProt Q8IVF4)	0.574 (active)	-0.187	-0.046	-0.042		-0.04	0.007			0.052
ERCC6 (UniProt Q03468)	-0.067	-0.268	0.102	0.102	-0.002	0.026	-0.042	0.077	-0.14	-0.04
EXOSC10 (UniProt Q01780)	0.593	0.136	0.115	-0.002	0.387		0.1	-0.221	0.01	0.227
ESYT1 isoform 2 (UniProt Q9BSJ8)	0.042	0.013	0.08	-0.094	0.008	0.053	-0.122	0.089	0.08	-0.038
FAM177A1 isoform 2 (UniProt Q8N128)	-0.072	-0.145	-0.041	0.013	-0.291 (active)	0.031	-0.029	-0.018	-0.02	0
DYRK1A isoform 2 (UniProt Q13627)	-0.061	0.01	0.023	-0.03	0.004	0.007	0.036	-0.034	0	0.017
FADS1, A0A0A0MR51	-0.31 (active)	-0.112	-0.004	-0.007	-0.111	0.049	0.009	0.044	0.055	-0.092
DTYMK (UniProt P23919)	-0.043	-0.09	-0.023	-0.014	0.047	-0.108	0.152	-0.026	-0.065	-0.054
CTSL (UniProt P07711)	-0.143	0.316 (active)	-0.041	-0.099	0.044	0.025	0.086	0.087	0.125	0.057
ECH1 (UniProt Q13011)	-0.008	-0.215	-0.05	0.033	0.045	-0.032	0.02	-0.011	-0.134	0.033
DHRS13 (UniProt Q6UX07)	-0.096	0.298	0.271	-0.011		0.081	-0.002		0.057	0.026
DAXX (UniProt Q9UER7)	0.248	0.008	0.055		0.283	-0.125		-0.05	-0.067	0.247
DCP2 (UniProt Q8IU60)	-0.085	0.121	-0.037		0.075			-0.042	0.167	
EOGT (UniProt Q5NDL2)	-0.026	0.053	0.013	0.028	0.056	0.008	-0.021	0.068	0.036	0.007
EZH2 isoform 2 (UniProt Q15910)	-0.105	-0.113	-0.073	-0.209	-0.129		-0.144	0.112	0.073	
ESS2 (UniProt Q96DF8)	-0.022	0.046	-0.019	-0.125	-0.037	-0.088	0.005	0.073	0.052	-0.083
DDX46 (UniProt Q7L014)	0.109	-0.003	0.046	0.434	0.001	0.041	-0.005	0.026	0.029	0.117
FAM193B (UniProt Q96PV7)	-0.179	0.379	-0.077		0.112			-0.066	0.311	
ELF1 (UniProt P32519)	0.001	0.028	-0.019		-0.297	0.01		-0.12	0.089	
DDOST (UniProt P39656)	-0.068	-0.009	0.036	-0.065	0.003	-0.019	0.012	0.019	0.013	-0.04
DDX27 (UniProt Q96GQ7)	0.091	0.278	0.071	0.415		0.044	-0.138		0.246	0.061
